The test can be described thus: modulators of mitochondrial supercomplex assembly, cell-based, luminescence, Hoechst nuclei count (AID 1645838).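 For all read-outs here: control cybrid cells.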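 For z-score: higher means more mitochondrial supercomplex formation.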 The following applies: Cells, luminescence/Hoechst cell count ratio, supercomplex reporter; for z-score: stronger effect = higher value; for cell count: measured here: cell number, Hoechst nuclei count.
Where [1] appears, read: library stock concentration (final well concentration not given) 80 uM.
[2] abbreviates: library stock concentration (final well concentration not given) 400 uM.
[3] abbreviates: library stock concentration (final well concentration not given) 2 mM.
[4] abbreviates: library stock concentration (final well concentration not given) 10 mM.
[5] abbreviates: library stock concentration (final well concentration not given) 46 uM.
The mark [6] stands for this setting: library stock concentration (final well concentration not given) 278 uM.
The mark [7] stands for this setting: library stock concentration (final well concentration not given) 1.67 mM.

These results are taken from PubChem BioAssay AID1645838 (ICCB-Longwood Screening Facility, Harvard Medical School, 2021).

Molecules are shown by their SMILES. Screen size: about 2,000 compounds; about 100 (5%) were called active. This is one part of a sample in which actives are shown more often than they occur. Cut-off read from the data, not from the text of the source: active = z-score above about 2; inactive = the rest.

For `Oc1cc(-c2nc(-c3ccccc3)[nH]c2-c2ccncc2)ccc1Cl`, the outcome (library stock 10 mM) is “inactive; censored for cell count”. Further, the z-score under setting [1] is -0.487 (inactive), the z-score under setting [2] was 0.0422 (inactive) and the z-score under setting [3] was 0.88 (inactive). Moreover, the cell count reads like this: under setting [1], 6330; under setting [2], 6400; under setting [3], 5020.

With `CS(=O)c1ccc(-c2nc(-c3ccc(F)cc3)c(-c3ccncc3)[nH]2)cc1` (centres undefined), the z-score was -1.15 (inactive) and the cell count is 5830.

In the case of `CN(C)CCOc1ccc(-c2nc(-c3ccc4c(c3)CCC4=NO)c(-c3ccncc3)[nH]2)cc1`, the outcome (library stock 10 mM) was “inactive; censored for cell count”. For the same compound, the z-score was -0.227 (inactive) under setting [1], 0.545 (inactive) under setting [2] and 2.41 (active) under setting [3]. The cell count under setting [1] was found to be 4650, the cell count under setting [2] is 4190 and the cell count under setting [3] is 3060.

Turning to `NC(N)=NCCCC(NC(=O)COCC(c1ccccc1)c1ccccc1)C(=O)O` (centres undefined), the z-score reads like this: under setting [1], -0.24 (inactive); under setting [2], -0.0902 (inactive); under setting [3], -0.0766 (inactive); under setting [4], 0.102 (inactive). Also, the cell count runs as follows: under setting [1], 5010; under setting [2], 5210; under setting [3], 5170; under setting [4], 4630.

Consider `CC(C)OC(=O)CCCC=CCC1C(O)CC(O)C1C=CC(F)(F)COc1ccccc1` (centres undefined), for which the z-score under setting [1] was -0.387 (inactive), the z-score under setting [2] was -0.505 (inactive), the z-score under setting [3] was -0.421 (inactive) and the z-score under setting [4] is -0.49 (inactive). Further, the cell count amounted to 6260 under setting [1], 6740 under setting [2], 6050 under setting [3] and 5570 under setting [4].

Take `NC(CSCCB(O)O)C(=O)O` (centres undefined): the z-score by setting is: under setting [5], -0.211 (inactive); under setting [6], -0.0225 (inactive); under setting [7], -0.355 (inactive); under setting [4], -0.293 (inactive). Besides, the cell count by setting is: under setting [5], 6150; under setting [6], 5500; under setting [7], 6170; under setting [4], 6060.

On to `O=C(NOCC1CC1)c1ccc(F)c(F)c1Nc1ccc(I)cc1Cl`, for which the outcome (library stock 10 mM) is “inactive; censored for cell count”. Besides, the z-score is 0.248 (inactive) under setting [1], 0.901 (inactive) under setting [2] and 1.33 (inactive) under setting [3]. The cell count reads like this: under setting [1], 4290; under setting [2], 3900; under setting [3], 3870.

For the compound `Cn1cnc2c(F)c(Nc3ccc(Br)cc3F)c(C(=O)NOCCO)cc21`, where the note is “library stock 10 mM”, the outcome was “inactive; censored for cell count”. The z-score is 0.694 (inactive) under setting [1], 1.23 (inactive) under setting [2] and 1.53 (inactive) under setting [3]. In addition, the cell count by setting is: under setting [1], 5250; under setting [2], 4630; under setting [3], 2640.

As for `Cn1cnc2c(F)c(Nc3ccc(Br)cc3Cl)c(C(=O)NOCCO)cc21`, the outcome (library stock 10 mM) is “inactive; censored for cell count”. The z-score runs as follows: under setting [1], 0.846 (inactive); under setting [2], 0.791 (inactive); under setting [3], 2.06 (active). Moreover, the cell count under setting [1] worked out at 3770, the cell count under setting [2] was 3780 and the cell count under setting [3] was 2320.

With `COc1cc(C=C(C#N)C(=O)Nc2nnc(C(F)(F)F)s2)ccc1OCc1ccc(C(F)(F)F)cc1C(F)(F)F`, the z-score reads like this: under setting [5], -0.188 (inactive); under setting [6], -0.247 (inactive); under setting [7], -0.448 (inactive); under setting [4], -0.612 (inactive). The cell count stood at 7210 under setting [5], 7400 under setting [6], 7340 under setting [7] and 7260 under setting [4].

`Oc1cccc(-c2nc(N3CCOCC3)c3sccc3n2)c1`: the z-score was 3.96 (active) and the cell count worked out at 2940.

On to `Oc1cccc(-c2nc(N3CCOCC3)c3oc4ncccc4c3n2)c1`, for which the z-score is 2.15 (active) and the cell count stood at 3000.

On to `CS(=O)(=O)N1CCN(Cc2cc3nc(-c4cccc5[nH]ncc45)nc(N4CCOCC4)c3s2)CC1`, for which the outcome (library stock 10 mM) was “inactive; censored for cell count”. Further, the z-score is, setting by setting: under setting [5], -0.278 (inactive); under setting [1], 0.147 (inactive); under setting [6], -0.083 (inactive); under setting [2], 0.745 (inactive); under setting [7], 0.769 (inactive); under setting [3], 1.48 (inactive). The cell count is, setting by setting: under setting [5], 5360; under setting [1], 3950; under setting [6], 4950; under setting [2], 3220; under setting [7], 2910; under setting [3], 2350.

`CC(C)c1ccccc1OC(=O)NCCc1ccc2ccccc2c1`: the z-score is, setting by setting: under setting [5], -0.152 (inactive); under setting [6], 0.0918 (inactive); under setting [7], -0.615 (inactive); under setting [4], -0.366 (inactive). The cell count runs as follows: under setting [5], 6770; under setting [6], 6210; under setting [7], 7330; under setting [4], 5910.

With `COc1cc(C(=O)N(CCC2CCCN2C)CC(C)=Cc2ccccc2F)cc(OC)c1OC` (centres undefined), the z-score under setting [5] is 0.184 (inactive), the z-score under setting [6] is -0.112 (inactive), the z-score under setting [7] is 0.132 (inactive) and the z-score under setting [4] is 0.652 (inactive). In addition, the cell count by setting is: under setting [5], 6990; under setting [6], 6820; under setting [7], 6680; under setting [4], 5820.

In the case of `CC#CCC(C)[C@H](O)/C=C/[C@@H]1[C@H]2C/C(=C\CCCC(=O)O)C[C@H]2C[C@H]1O` (some centres undefined), the z-score is -0.395 (inactive) and the cell count stood at 5310.

On to `OC(COc1cccc2ncccc12)CN1CCN(C2c3ccccc3C3C(c4ccccc42)C3(F)F)CC1` (centres undefined), for which the z-score runs as follows: under setting [1], 0.371 (inactive); under setting [2], 0.508 (inactive); under setting [3], 0.497 (inactive); under setting [4], -1.87 (inactive). Further, the cell count turned out to be 4630 under setting [1], 4580 under setting [2], 4340 under setting [3] and 3800 under setting [4].

Turning to `O=C(c1cccs1)c1ccc(OCCCO)c(Cl)c1Cl`, the z-score is -0.51 (inactive) and the cell count turned out to be 5410.

As for `CC1CC2OC2C=CC=CC(=O)Cc2c(Cl)c(O)cc(O)c2C(=O)O1` (centres undefined), the outcome by setting is: (library stock 278 µM) “inactive; censored for cell count”; (library stock 1.67 mM) “inactive; censored for cell count”; (library stock 10 mM) “inactive; censored for cell count”. In addition, under setting [5], the z-score is -0.774 (inactive). Also, the cell count under setting [5] turned out to be 7560.
